Where “and” joins values, the source holds several entries; their conditions need not be identical. Identical values can stand only once. About 79,000 compounds went through this panel and 15% of them were active in at least one assay; those are over-represented in the sample as a whole. A number with no mark means an inactive call. Calls of active or inactive are those of the source. Cut-off read from the data, not from the text of the source: active = growth inhibition above about 70%; inactive = the rest.
Key:
[1] = NCI Yeast Anticancer Drug Screen. Data for the rad50 strain (AID 155);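 note: 0% = growth of vehicle-only cultures of the same strain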; settings: S. cerevisiae rad50 strain growth inhibition, hits give high values; at 50.0 µM unless noted
Outline: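 Readout: growth inhibition relative to vehicle-treated cultures. Compound exposure was carried out in a genetically defined yeast strain deficient in DNA damage repair.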

[2] = NCI Yeast Anticancer Drug Screen. Data for the mec2-1 strain (AID 157); settings: S. cerevisiae mec2-1 strain, hits give high values; at 50.0 µM unless noted
Outline: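 Each compound was tested on mec2-1 yeast, a strain altered in DNA damage repair or cell cycle control. Growth inhibition is reported relative to vehicle.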

[3] = NCI Yeast Anticancer Drug Screen. Data for the sgs1 mgt1 strain (AID 161);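 note: 0% = growth of cultures given vehicle only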; settings: S. cerevisiae sgs1 mgt1 strain, hits give high values; at 50.0 µM unless noted
Outline: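 Read-out: growth inhibition vs vehicle controls. Cells: mutant yeast strain deficient in DNA damage repair.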

[4] = NCI Yeast Anticancer Drug Screen. Data for the cln2 rad14 strain (AID 165);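 note: 0% = growth equal to vehicle treated cultures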; settings: S. cerevisiae cln2 rad14 strain, hits give high values; at 50.0 µM unless noted
Outline: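 Test compounds were added to cln2 rad14 yeast cultures; inhibition of growth was then determined by comparison with vehicle treatment.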

[5] = NCI Yeast Anticancer Drug Screen. Data for the bub3 strain (AID 167); settings: S. cerevisiae bub3 mutant strain, hits give high values; at 50.0 µM unless noted
Outline: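 Readout: yeast growth inhibition, expressed relative to vehicle-only wells. The test organism is a mutant strain from a panel with lesions in DNA repair or checkpoint genes.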

[6] = NCI Yeast Anticancer Drug Screen. Data for the mlh1 rad18 strain (AID 175); settings: S. cerevisiae mlh1 rad18 strain growth inhibition, hits give high values; at 50.0 µM unless noted
Outline: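 Inhibition values reflect reduced growth of mutant yeast versus vehicle-treated controls following compound exposure; the mutations affect DNA damage repair.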

| SMILES | growth inhibition [1] | growth inhibition [2] | growth inhibition [3] | growth inhibition [4] | growth inhibition [5] | growth inhibition [6] |
| --- | --- | --- | --- | --- | --- | --- |
| C(#Cc1ccccc1)COc1ccccc1 | 9.9% | 11.9% | -15.1% | 1.5% | 17.1% | -5.25% |
| COc1cccc(NC(=O)NCCCl)c1OC | -1.2% | 11.8% | 11.6% | 41% | -3.8% | 22.4% |
| N#Cc1sc2c(c1OC(=O)c1cccs1)c(=O)n(-c1ccccc1)c(=S)n2-c1ccccc1 | 3.1% | 10.4% | 17.2% | -5.55% | 25.8% | 15.2% |
| NC(C(=O)O)c1ccc(CBr)cc1 (stereo not drawn) | 9.5% | -12.3% | -10.2% | 4.25% | -1.6% | -64.5% |
| COc1cc(/C=C/C(=O)O)ccc1O | -6.1% | -17.1% | 16.1% | -48% | -12.3% | 17.6% |
| OCCN/N=C/c1ccncc1 | -4.35% | -52.2% | -20.2% | 15.2% | -14.3% | 23.8% |
| CCOC(=O)NC(=O)c1cn(CCCCCCCCCCC(=O)N2CCN(CCn3cc(C(=O)NC(=O)OCC)c(=O)[nH]c3=O)CC2)c(=O)[nH]c1=O | 27.2% | 18.4% | 17.9% | 5.8% | -6.2% | 6.45% |
| C=C(Br)CNC(=O)C(O)(c1ccccc1)c1ccccc1 | -4.15% | 3.65% | 0% | -15.6% | 5.15% | -16.9% |
| CCC1([N+](C)(C)C)CSC1C (stereo not drawn) | 5.15% | 2.9% | 4.35% | -26.6% | -8.65% | -0.95% |
| Cc1nn(C(=O)c2ccc(Cl)cc2)c2c1C(c1ccc([N+](=O)[O-])cc1)SC(N)=N2 (stereo not drawn) | -14.8% | 7.4% | 16.4% | -16.8% | -16.1% | -4.1% |
| COc1ccc(CCNC(=O)CCN2C(=O)CCC2=O)cc1OC | 8.7% | -12.8% | 1.55% | -3.25% | -14.8% | -2.9% |
| CN(C(=O)c1cccc([N+](=O)[O-])c1)C1CCCCC1 | 2.6% | 34.5% | 32.6% | -4.7% | 22.4% | 14.2% |
| CC(C)CC(=O)/C=C\c1ccco1 | -15.2% | -33.5% | 1.05% | 1.3% | -10.5% | -7.45% |
| O=C(NCCCOC(=O)CCCCCCCCC(=O)OCCCNC(=O)NC(=O)c1c[nH]c(=O)[nH]c1=O)NC(=O)c1c[nH]c(=O)[nH]c1=O | -11.5% | -18.6% | -7.85% | 8.3% | 6.05% | -14.9% |
| C1=C(N2CCCC2)C(=[N+]2CCCC2)C(N2CCCC2)=C1 | 3.65% | -2.45% | 5.55% | -7.25% | 1.5% | 9.15% |
| O=C1C(O)C(O)C(O)C(O)C1O (stereo not drawn) | 22.7% and -14.6% | 20.5% and -17.2% | 3.9% and -36.9% | 15.9% and -12.3% | 20.8% and -8.35% | 19.7% and -3.55% |
| O=CC(NC(=O)N(CCCl)N=O)C(O)C(O)C(O)CO (stereo not drawn) | -8% | -2.3% | 2.15% | -1.7% | -4.95% | 5.75% |
| CC(C)c1cccc(C(C)C)c1NC(=O)C(=O)Cc1nc2ccc([N+](=O)[O-])cc2[nH]c1=O | 26.6% | 19.6% | 34.6% | 25.3% | 24.6% | 40.8% |
| CCCCN1CC(=O)N2CCCC(c3ccccc3)N2C(=O)C1 (stereo not drawn) | 7.55% | -0.95% | 17.6% | 15.4% | 10.5% | -3.5% |

| SMILES | growth inhibition [1] | growth inhibition [2] | growth inhibition [3] | growth inhibition [4] | growth inhibition [5] | growth inhibition [6] |
| --- | --- | --- | --- | --- | --- | --- |
| CCCCN(CCCC)CCCC(O)c1c2ccccc2nc2ccccc12 (stereo not drawn) | -3.55% | -5.95% | 7.6% | -13.9% | 1.4% | 12.6% |
| COc1cc2c(cc1OC)C(=O)/C(=C/c1cc(OC)c(OC)c(OC)c1)C2 | -33.8% | -35.5% | -69.8% | -38.6% | -12.8% | -69% |
| C/C=C(/Br)C(=O)O | -11.6% | -6% | -10.2% | -53.5% | -5.2% | -12.9% |
| COC(=O)c1cc(Cl)ccc1OCC(=O)Nc1ccccc1 | -6.3% | -2.5% | 13.4% | -8.2% | -6.55% | -29.1% |
| N#CCc1nc(-c2cc3ccc(O)cc3oc2=O)cs1 | 19.1% | 8.45% | -25.9% | 2.8% | -12.4% | -40.8% |
| CCOC(=O)c1c(-c2ccc([N+](=O)[O-])cc2)c(C=O)n(-c2ccccc2)c1C | 4.2% | -5.45% | -0.55% | -21.8% | 36.9% | 6.7% |
| O=C1C=C(Nc2ccccc2)C(=O)C=C1Nc1ccccc1 | -2.3% | 1.65% | 10% | -42.2% | 4.15% | -6% |
| CC1(C)CC[C@]2(C(=O)O)CCC3(C)C(=CCC4[C@@]5(C)CC[C@H](OC6OCC(O)C(O)C6OC6OC(CO)C(O)C(O)C6O)C(C)(C)C5CC[C@]43C)C2C1 (stereo partly drawn) | 84.8% (active) | 85.2% (active) | 89.8% (active) | 87.7% (active) | 88.5% (active) | 87.5% (active) |
| C[N+]1(Cc2csc(-c3ccc(Cl)cc3)n2)CCOCC1 | 3.15% | -25.6% | 10.5% | 9.35% | 0.7% | 4.2% |
| O=C1/C(=C/c2ccc(O)cc2)CCc2ccccc21 | -21.6% | -6.35% | -2.1% | 2.75% | 11.9% | -34.2% |
| CCCc1cc2c(cc1CC#N)OCO2 | -5.65% | 19.4% | -9.85% | 2.4% | -3.25% | 17.6% |
| COc1ccc(C(C)(OC)c2cc(C(C)(C)C)c(O)c(C(C)(C)C)c2)cc1 (stereo not drawn) | -19.2% | -12.6% | -20.2% | -0.55% | -2.05% | -21.6% |
| Cc1ccc(C(=O)C2C(=O)C(=O)OC2C2OC(=O)C(=O)C2C(=O)c2ccc(C)cc2)cc1 (stereo not drawn) | 43.8% | 25.1% | 39.5% | 31.2% | -4.55% | 42.8% |
| CCOC(=O)N1CCc2cc(OC)c(OC)cc2C1Cc1ccc(OC)c(OC)c1 (stereo not drawn) | -2.2% | -8.75% | -7.7% | 12% | 1.95% | -5.5% |
| COCNC(=S)c1ccc(C(N)=O)nc1C(=O)NC(C)(C)C | 15.8% | 0.4% | 5.6% | -3.3% | -5.8% | 30.6% |
| CCOC(=O)CN=C1Nc2ccccc2C(=O)N2CSCC12 (stereo not drawn) | -18% | -44.7% | -28.6% | -16.4% | -54.5% | -16.8% |
| CC1C(c2ccccc2)OCCN1C(N)=S (stereo not drawn) | 21.9% | 1% | 52.4% | 17.9% | 24.1% | 23.3% |
| O=C1CC(Br)C(c2ccccc2)(c2ccccc2)O1 (stereo not drawn) | 32.2% | 9.4% | 33.6% | 46.3% | 14.2% | 32% |
| Nc1c(Cl)ncnc1Nc1ccc(CCO)cc1 | -3.6% | -9.25% | 22.6% | -60.3% | -4.4% | -8.75% |

Reference: PubChem BioAssay (NCI)
